Several values for one entry are separate records, joined by “and”; a condition that tells them apart may be missing. Equal entries are not always repeated. Results filed as inconclusive are left out. Activity calls are given as the source filed them. Calls follow the shape of the dose curve; as a rule, active = well fitted inhibition curve with a large enough effect; inconclusive = small, poorly fitted or top-dose-only effect; inactive = flat fitted curve, though single readings scatter.
system: CRL-7250; experiment: Cytotoxic Profiling of Annotated Libraries Using Quantitative High-Throughput Screening (AID 1296008); conditions: Five cell lines viability, CellTiter-Glo ATP luminescence, 48-72 h; max response: hits give low values; also: nearly all actives have a fitted effect of over 60% in size
Procedure, shortened: (§1)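 Cytotoxicity was measured as CellTiter-Glo ATP luminescence, read after 10 min at room temperature. Compound treatment of the cells lasted 48 or 72 hr at 37 degrees Celsius in a qHTS format.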
% is scaled to controls: 0 for no effect and ±100 for the full control effect.

Compound	max response	outcome
CN1CC(=O)N2[C@H](c3ccc4c(c3)OCO4)c3[nH]c4ccccc4c3C[C@@H]2C1=O	3.82% (inactive)	–
COc1ccc2cc(C=O)ccc2c1	3.03% (inactive)	–
CN1Cc2cc(C(=O)N3CCC(C4CCNCC4)CC3)ccc2NC(CC(=O)O)C1=O (stereo not drawn)	0.285% (inactive)	–
Clc1ccc2c(c1)Nc1ccccc1S2	-4.08% (inactive)	–
CNC[C@H](O)[C@@H](O)[C@H](O)[C@H](O)CO	-2.73% (inactive)	–
CC(=O)[C@H]1CC[C@H]2[C@@H]3C=CC4=CC(=O)CC[C@@]4(C)[C@@H]3CC[C@]12C	-2.73% (inactive) and 1.98% (inactive)	–
c1ccc2c(c1)CCc1ccccc1N2	–	inactive
CN1N=C(C(N)=O)CCC1=O	–	inactive
O=C1CC(c2ccc(Cl)cc2)CC(=O)N1	–	inactive
Nc1c[n+](N2CCOCC2)no1	–	inactive
O=[N+]([O-])c1cncn1CCN1CCOCC1	–	inactive
CCOC(=O)C(=O)CCc1ccccc1	-13.2% (inactive)	–
O=C(CCCl)NCc1ccccc1	-8.2% (inactive)	–
COC(=O)/C=C(/C)N	-6.42% (inactive)	–
C=C(C)C(=O)OCC(O)CO (stereo not drawn)	4.35% (inactive)	–
COc1cc(OC)nc(O[C@H](C(=O)O)C(OC)(c2ccccc2)c2ccccc2)n1	3.73% (inactive)	–
O=C(O)C1CCC1	–	inactive
CC(C)(C)c1nnc(NS(=O)(=O)c2ccccc2)s1	4.99% (inactive)	–
O=C(O)C(=O)Nc1cccc(-c2nn[nH]n2)c1	-0.0138% (inactive)	–
O=C1NC(c2ccccc2)(c2ccccc2)C(=O)N1COP(=O)(O)O	–	inactive

Compound	max response	outcome
O=C(NN1CCCC1)NS(=O)(=O)c1ccc(Cl)cc1	-14.3% (inactive)	–
CCOC(=O)c1ccc(O)c(O)c1	2.32% (inactive)	–
Cc1ccccc1C(=O)N1CC/C(=N\OS(=O)(=O)O)c2ccc(Cl)cc21	3.76% (inactive)	–
Cc1cccc(OCC(O)CNC(C)(C)C)c1C (stereo not drawn)	-7.39% (inactive)	–
COC(=O)/C=C\C(=O)OC	-5.33% (inactive)	–
COc1ccc(CCC(C)=O)cc1	-2.07% (inactive)	–
CC(=O)N(c1onc(C)c1C)S(=O)(=O)c1ccc(N)cc1	-16.4% (inactive)	–
CC(C)C(=O)Nc1cccc(C(F)(F)F)c1	3.59% (inactive)	–
O=C(CCCCC(=O)Nc1c(I)cc(I)c(C(=O)O)c1I)Nc1c(I)cc(I)c(C(=O)O)c1I	2.98% (inactive)	–
C[C@H]1C[C@@H]2[C@H]([C@@H](O)C[C@@]3(C)[C@H]2CC[C@]3(O)C(=O)CO)[C@@]2(C)C=CC(=O)C=C12	-5.61% (inactive)	–
O=C(O)c1ccc(OCCN2CCCCC2)cc1	4.52% (inactive)	–
CCN(CC)C(=O)C1CN2CCc3cc(OC)c(OC)cc3C2CC1OC(C)=O (stereo not drawn)	-9.43% (inactive)	–
CC(=O)N1CCN(c2ccc(O)cc2)CC1	-1.56% (inactive)	–
C/C(=N\O)[C@@H](C)NCC(C)(C)CN[C@H](C)/C(C)=N/O	–	inactive
Cc1c(F)cc2c(=O)c(C(=O)O)cn3c2c1CCC3C (stereo not drawn)	-2.94% (inactive)	–
CCN(CC)CC(=O)OCC(=O)[C@@]1(O)CC[C@H]2[C@@H]3CCC4=CC(=O)CC[C@]4(C)[C@H]3[C@@H](O)C[C@@]21C	–	inactive
CC(C)(C)c1cc(C=O)cc(C(C)(C)C)c1O	4.77% (inactive)	–
CC(C)N(CCC(=O)c1ccc2ccccc2c1)Cc1ccccc1	-24.3% (inactive)	–
NC(=O)NC1N=C([O][Al])NC1=O (stereo not drawn)	–	inactive

system: HEK293; experiment: as above; conditions: Five cell lines viability, CellTiter-Glo ATP luminescence, 48-72 h; max response: hits give low values
Procedure, shortened: as §1

Compound	max response	outcome
CN1CC(=O)N2[C@H](c3ccc4c(c3)OCO4)c3[nH]c4ccccc4c3C[C@@H]2C1=O	-4.29% (inactive)	–
COc1ccc2cc(C=O)ccc2c1	0.484% (inactive)	–
CN1Cc2cc(C(=O)N3CCC(C4CCNCC4)CC3)ccc2NC(CC(=O)O)C1=O (stereo not drawn)	-6.55% (inactive)	–
Clc1ccc2c(c1)Nc1ccccc1S2	-6.16% (inactive)	–
CNC[C@H](O)[C@@H](O)[C@H](O)[C@H](O)CO	-0.47% (inactive)	–
CC(=O)[C@H]1CC[C@H]2[C@@H]3C=CC4=CC(=O)CC[C@@]4(C)[C@@H]3CC[C@]12C	-2.74% (inactive)	–
c1ccc2c(c1)CCc1ccccc1N2	–	inactive
CN1N=C(C(N)=O)CCC1=O	–	inactive
O=C1CC(c2ccc(Cl)cc2)CC(=O)N1	–	inactive
Nc1c[n+](N2CCOCC2)no1	–	inactive
O=[N+]([O-])c1cncn1CCN1CCOCC1	3.5% (inactive)	–
CCOC(=O)C(=O)CCc1ccccc1	4.19% (inactive)	–
O=C(CCCl)NCc1ccccc1	-4.62% (inactive)	–
COC(=O)/C=C(/C)N	–	inactive
C=C(C)C(=O)OCC(O)CO (stereo not drawn)	-5.25% (inactive)	–
COc1cc(OC)nc(O[C@H](C(=O)O)C(OC)(c2ccccc2)c2ccccc2)n1	–	inactive
O=C(O)C1CCC1	-2.16% (inactive)	–
CC(C)(C)c1nnc(NS(=O)(=O)c2ccccc2)s1	–	inactive
O=C(O)C(=O)Nc1cccc(-c2nn[nH]n2)c1	–	inactive
O=C1NC(c2ccccc2)(c2ccccc2)C(=O)N1COP(=O)(O)O	–	inactive

Compound	max response	outcome
O=C(NN1CCCC1)NS(=O)(=O)c1ccc(Cl)cc1	2.09% (inactive)	–
CCOC(=O)c1ccc(O)c(O)c1	–	inactive
Cc1ccccc1C(=O)N1CC/C(=N\OS(=O)(=O)O)c2ccc(Cl)cc21	-7.21% (inactive)	–
Cc1cccc(OCC(O)CNC(C)(C)C)c1C (stereo not drawn)	-11.8% (inactive)	–
COC(=O)/C=C\C(=O)OC	–	inactive
COc1ccc(CCC(C)=O)cc1	–	inactive
CC(=O)N(c1onc(C)c1C)S(=O)(=O)c1ccc(N)cc1	4.9% (inactive)	–
CC(C)C(=O)Nc1cccc(C(F)(F)F)c1	3.73% (inactive)	–
O=C(CCCCC(=O)Nc1c(I)cc(I)c(C(=O)O)c1I)Nc1c(I)cc(I)c(C(=O)O)c1I	–	inactive
C[C@H]1C[C@@H]2[C@H]([C@@H](O)C[C@@]3(C)[C@H]2CC[C@]3(O)C(=O)CO)[C@@]2(C)C=CC(=O)C=C12	–	inactive
O=C(O)c1ccc(OCCN2CCCCC2)cc1	-3.98% (inactive)	–
CCN(CC)C(=O)C1CN2CCc3cc(OC)c(OC)cc3C2CC1OC(C)=O (stereo not drawn)	–	inactive
CC(=O)N1CCN(c2ccc(O)cc2)CC1	-2.95% (inactive)	–
C/C(=N\O)[C@@H](C)NCC(C)(C)CN[C@H](C)/C(C)=N/O	-22.3% (inactive)	–
Cc1c(F)cc2c(=O)c(C(=O)O)cn3c2c1CCC3C (stereo not drawn)	–	inactive
CCN(CC)CC(=O)OCC(=O)[C@@]1(O)CC[C@H]2[C@@H]3CCC4=CC(=O)CC[C@]4(C)[C@H]3[C@@H](O)C[C@@]21C	0.946% (inactive)	–
CC(C)(C)c1cc(C=O)cc(C(C)(C)C)c1O	3.28% (inactive)	–
CC(C)N(CCC(=O)c1ccc2ccccc2c1)Cc1ccccc1	-116% (inactive)	–
NC(=O)NC1N=C([O][Al])NC1=O (stereo not drawn)	–	inactive
